# Test results as given in PubChem BioAssay (NCI).
# About 79,000 compounds went through this panel and 15% of them were active in at least one assay; those are over-represented in the sample as a whole. Activity calls are given as the source filed them. No stated cut-off is given here; in the data, active means growth inhibition above about 70%; inactive means the rest.
# Assay: NCI Yeast Anticancer Drug Screen. Data for the sgs1 mgt1 strain (AID 161);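 further: 0% = growth of cultures given vehicle only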
# Settings: S. cerevisiae sgs1 mgt1 strain, at 50.0 µM, hits give high values
# In short: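 Mutant yeast exposed to compound; growth scored against vehicle-only wells.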
row,SMILES,growth inhibition
1,COc1cc(/C=C(\C#N)C(=O)c2ccccc2)ccc1OCc1ccccc1,-15.2% (inactive)
2,COC(=O)c1[nH]c(=O)c(C#N)c(C(=O)OC)c1C(=O)c1ccccc1,10.5% (inactive)
3,CCCNc1ccc(C2=NCCCN2)cc1,-3.9% (inactive)
4,Nc1ccc(N)c([N+](=O)[O-])c1,-27.3% (inactive)
5,COc1cc2cc(OC(C)=O)c3cc4c(cc3c2c(OC)c1OC)OCO4,-16.3% (inactive)
6,CC(=O)OCC1OC(OC2=C(CC=C(C)C)C(=O)c3ccccc3C2=O)C(OC(C)=O)C(OC(C)=O)C1OC(C)=O (centres undefined),-17.4% (inactive)
7,CNS(=O)(=O)c1ccc(Cl)c(Cl)c1,-13.5% (inactive)
8,CCCCC1(CC)COC(CCC)OC1 (centres undefined),12.7% (inactive)
9,O=C1C=C(Nc2ccc([N+](=O)[O-])cc2)c2ccccc2C1=O,-1.3% (inactive)
10,C#CC(C)(O)c1ccc(Cl)cc1 (centres undefined),8.7% (inactive)
11,NCC(=O)CCC(=O)O,0.5% (inactive)
12,COc1ccc(C2OC(N)=C(O)C2=O)cc1OC (centres undefined),-14.4% (inactive)
13,O=C1OC[C@H]2[C@H](c3ccc(O)c(O)c3)c3cc(O)c(O)cc3C[C@H]12,23.9% (inactive)
14,CCN=c1cc2sc3cc(NCC)c(C)cc3nc-2cc1C,-16.4% (inactive)
15,O=[N+]([O-])c1ccc(/C=C/C=C/c2ccccc2)c(Cl)c1,-3.4% (inactive)
16,CC(C)NC(=O)OCc1c(COC(=O)NC(C)C)c(-c2ccc(Cl)c(Cl)c2)n2c1SCC2,15.9% (inactive)
17,O=[N+]([O-])c1cccc(N=Nc2ccc(O)cc2O)c1,65.5% (inactive)
18,O=c1[nH]cc(Cl)cc1O,-1.35% (inactive)
19,CCN(CC)c1ccc2nc3ccc(=[N+](CC)CC)cc-3oc2c1,-187% (inactive)
20,O=C1OC(=O)C2C1C1(Cl)C(Cl)=C(Cl)C2(Cl)C2C(=O)OC(=O)C21 (centres undefined),17.9% (inactive)

row,SMILES,growth inhibition
1,CNc1nc(NC)c2cn[nH]c2n1,20.2% (inactive)
2,CC1=CC(C)(C)NC(=S)N1c1ccc(S(=O)(=O)O)c2cccc(S(=O)(=O)O)c12,-13.1% (inactive)
3,CC(C)=NNc1ccc([N+](=O)[O-])cc1[N+](=O)[O-],8.3% (inactive)
4,Cc1c(C(=O)O)c(=O)n(-c2ccccc2)n1C,-8.75% (inactive)
5,O=c1cc(-c2ccccc2)[nH]c(=S)[nH]1,8.65% (inactive)
6,C=CCNC(=O)c1ccc(OC)cc1,22.5% (inactive)
7,CC[N+](C)(CC)CCO,4.4% (inactive)
8,Cc1cccc(C(=O)N(C(C)C)C(C)C)c1,-4.25% (inactive)
9,NC(C(=O)O)c1ccc([N+](=O)[O-])cc1 (centres undefined),8.8% (inactive)
10,OC1OC(COC(c2ccccc2)(c2ccccc2)c2ccccc2)C(O)C(O)C1O (centres undefined),-16.6% (inactive)
11,Cc1ccc(/C(C#N)=C/c2ccc3c(c2)OCO3)cc1,26.3% (inactive)
12,O=c1cc(-c2ccccc2)nc2cc(-c3ccco3)[nH]n12,-6.05% (inactive)
13,CCOC(=O)C(O)C(O)C(=O)OCC (centres undefined),-29.3% (inactive)
14,Oc1ccc(O)cc1,-0.45% (inactive)
15,COc1cccc(COC(=O)Nc2ccccc2)c1OC,29.7% (inactive)
16,CC(=O)Nc1cccc(NC(C)=O)n1,1.25% (inactive)
17,Cc1cc(N)ccc1-c1ccc(N)cc1C,4.45% (inactive)
18,C=CCOC(=O)C(=O)OCC=C,-25.9% (inactive)
19,S=c1nn[nH]c2ccccc12,8.6% (inactive)
